Hits are enriched below; roughly 1.4% of the tested compounds scored in any of these assays.
p53 reactivation = restores transcriptional activity of mutant p53; H1299 p53-A138V BP100-luciferase reporter, luminescence, 24 h; Potency, µM (series often up to 92.2 µM), inactives show top-dose activity change, positive = activation, hits mostly activators; actives 0.063% (n = 320,000); further: potency means the concentration at half of the fitted maximal effect; % of control where 0% means no effect; nearly all actives have a fitted effect of over 45% in size
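p53-null H1299 cells stably carrying temperature-sensitive p53-A138V and a BP100-luciferase reporter were pinned with compounds (4-point, 1:5 series) and held 24 hrs at 37 deg C. Luminescence was read 10 min after detection reagent.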
CCT modulator = cytosolic chaperonin activity modulation; activity change, % (no concentration beside the values), hits read low; actives 0.3% (n = 360,000); purified chaperonin ATPase assay, HTRF ADP detection, 30 min; in the data active means activity change below about -30%; further: on the % scale 0 is the no-effect control and ±100 the full control effect
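Enzyme 40 or 20 nM (batch-dependent) in Tris pH 7.4/KCl/MgCl2/DTT; cpd 76 uM single point; ATP 10 uM; 30 min 37 °C; Transcreener ADP HTRF detection, 30 min RT; ratio 665/615.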
PINK1 modulator = modulators of PINK1 expression. PINK1 immunofluorescence, high-content cytometry, 24 h. actives 0.2% (n = 410,000). Potency, µM (top dose mostly 76.6 µM), for inactives: at the highest dose activation (PINK1 increase), hits mostly activators. AID 624263; active means well fitted activation curve with a large enough effect; inconclusive means small, poorly fitted or top-dose-only effect; cell line not stated here; further: potency means the concentration at half of the fitted maximal effect; % of control where 0% means no effect; nearly all actives have a fitted effect of over 65% in size
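Compound titrations (5 concentrations, 24 h) on a stable cell line; DMSO and CCCP controls. Endpoint: fixed-cell PINK1 immunofluorescence with mitochondrial, cell and nuclear markers, scanned by microplate cytometer.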
Mm-Cpn inhibitor = inhibitors of Methanococcus maripaludis chaperonin TRiC (MmCpn). purified Mm-Cpn ATPase, ADP Transcreener TR-FRET. Potency, µM (top dose mostly 76.9 µM), inactives show at the highest dose activity, negative = inhibition, usual class: inhibitors. actives 0.031% (n = 330,000); further: potency means the concentration at half of the fitted maximal effect; on the % scale 0 is the no-effect control and ±100 the full control effect; nearly all actives have a fitted effect of over 80% in size
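25 nM Mm-CPN + cpd, 10 min 37°C; + 10 uM ATP, 30 min 37°C; buffer 30 mM Tris pH 7.4, 100 mM KCl, 5 mM MgCl2, 1 mM DTT; Transcreener ADP HTRF detection 30 min RT.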
ASM inhibitor = inhibitors of human secretory acid sphingomyelinase; P17405; placental ASM, HMU-PC fluorogenic substrate, 60 min; Potency, µM (highest dose often 57.5 µM), inactives show top-dose activity change, negative = inhibition, actives largely listed as inhibitors; actives 0.006% (n = 340,000); further: potency means the concentration at half of the fitted maximal effect
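Human placenta-derived ASM enzyme was preincubated with compound for 10 minutes at room temperature, then given fluorogenic substrate HMU-PC0 (9 uM final) for 60 minutes at 37 °C; a pH 10 stop preceded fluorescence reading at Ex 386/Em 447 nm.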
12-LOX inh = inhibitors of human 12S-lipoxygenase ALOX12; purified 12hLO, xylenol orange hydroperoxide absorbance; Potency, µM (top dose mostly 108 µM), without a hit: at the highest dose activity change, negative = inhibition, actives largely listed as inhibitors; actives 1.1% (n = 580,000); AID 1671190; further: potency means the concentration at half of the fitted maximal effect; on the % scale 0 is the no-effect control and ±100 the full control effect
Target sequence (P18054 whole entry, looked up): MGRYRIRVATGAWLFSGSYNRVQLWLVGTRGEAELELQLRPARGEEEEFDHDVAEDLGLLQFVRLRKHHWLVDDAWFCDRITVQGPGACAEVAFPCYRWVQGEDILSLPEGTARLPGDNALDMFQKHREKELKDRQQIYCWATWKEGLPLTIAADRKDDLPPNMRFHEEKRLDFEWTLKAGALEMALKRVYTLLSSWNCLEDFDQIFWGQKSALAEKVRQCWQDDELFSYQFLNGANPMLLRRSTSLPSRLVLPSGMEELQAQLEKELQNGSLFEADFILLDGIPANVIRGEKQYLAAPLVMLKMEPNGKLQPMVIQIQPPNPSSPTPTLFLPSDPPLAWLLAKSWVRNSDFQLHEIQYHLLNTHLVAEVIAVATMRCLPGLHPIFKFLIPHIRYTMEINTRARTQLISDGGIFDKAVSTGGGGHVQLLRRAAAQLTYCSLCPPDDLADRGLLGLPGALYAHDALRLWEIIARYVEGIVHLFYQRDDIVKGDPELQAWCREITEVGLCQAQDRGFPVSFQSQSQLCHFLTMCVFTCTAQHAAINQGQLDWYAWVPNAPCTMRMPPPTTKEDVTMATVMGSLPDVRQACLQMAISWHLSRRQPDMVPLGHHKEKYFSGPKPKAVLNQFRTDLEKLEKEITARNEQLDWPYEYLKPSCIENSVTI
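Hydroperoxide product was detected by ferrous iron/xylenol orange as the 573 to 405 nm absorbance ratio. Arachidonic acid at 40 uM (final) was turned over for 30 min at room temperature by 150 nM human 12hLO, pH 7.0 Hepes buffer, after 15 min compound preincubation.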
Active calls of the source: *; ? = inconclusive; nt = not tested or not shown; ! = not confirmed by another sample; [ ] = remark or other dose. Unless noted, the call rests on the fitted dose curve; in most records, active means well fitted curve in the direction sought with a large enough effect; inconclusive means small, poorly fitted or top-dose-only effect, or another doubt; inactive means no such curve, though single readings can be large; an effect the other way counts as inactive or inconclusive.

SMILES	p53 reactivation	CCT modulator	PINK1 modulator	Mm-Cpn inhibitor	ASM inhibitor	12-LOX inh
COC(=O)c1ccc(COC(=O)c2ccccc2OC)cc1	22µM*	-3	4%	-1%	2%	-22%
O=C(c1cccnc1)N1CCCC(n2cc(-c3nc(-c4ccccc4)no3)nn2)C1 (configuration not stated)	nt	nt	nt	nt	nt	40µM*
COc1ccc(-n2ncc3c(NCC(C)C)ncnc32)cc1	?	-2	-1%	0%	2%	6.3µM*
CN1CCN(Cc2nc3ccccc3c(=O)n2Cc2nc(-c3ccc([N+](=O)[O-])cc3)cs2)CC1	?	0	-1%	-2%	-4%	45µM*
Cc1cccc(C(=O)N2CCN(c3oc(-c4ccco4)nc3C#N)CC2)c1	nt	nt	nt	nt	nt	-58%
CCn1c(=S)[nH]c2sc3c(c2c1=O)CCCC3	-8%	-2	0%	1%	2%	?
CCSc1nc2ncn(CC(=O)Nc3cc(F)ccc3F)c(=O)c2s1	nt	nt	nt	nt	nt	-5%
CCOc1ccccc1NC(=O)C1=NN(C2CCS(=O)(=O)C2)C(=O)CC1 (configuration not stated)	nt	nt	nt	nt	nt	-7%
CN(CC(=O)Nc1ccc(Cl)cc1)C(=O)COc1cccc(F)c1	nt	nt	nt	nt	nt	40µM*
O[C@@H]1C[C@@H](c2nc(Cc3ccc(F)cc3Cl)no2)N(Cc2ccco2)C1	nt	nt	nt	nt	nt	25µM*
Cc1cc(C)nc(SCC(=O)c2ccc(F)cc2)n1	-13%	0	1%	-2%	0%	4%
Cc1cccc(C)c1NC(=O)c1ccc2ccccc2n1	nt	nt	nt	nt	nt	-14%
CSc1ccc(C2N=C(N)Nc3nc4ccccc4n32)cc1 (configuration not stated)	nt	nt	nt	nt	nt	-5%
Cc1ccc(-n2[nH]c(CSc3nnnn3-c3ccccc3)cc2=O)cc1	nt	nt	nt	nt	nt	50µM*
N#CC(=C(/N)Sc1ccccc1N)/C(C#N)=C(\N)Sc1ccccc1N	nt	nt	nt	nt	nt	32µM*!
O=C(NC(=S)Nc1ccccc1N1CCOCC1)c1ccc(-c2cccc(Cl)c2)o1	18%	3	17%	0%	7%	40µM*
C=CCN1CCCN(Cc2ccc(C#N)cc2)CC1	nt	nt	nt	nt	nt	20%
CS(=O)(=O)Nc1ccc(-c2csc(NC3CC3)n2)cc1	nt	nt	nt	nt	nt	10µM*
C=C(/C=C/c1ccc(N(C)C)cc1)c1nc2ccccc2s1	nt	nt	10µM*	nt	nt	nt
Clc1cccc(N2CCN(Cc3ccc(Br)o3)CC2)c1	nt	0	8%	2%	4%	?
Cc1nc(-c2cccc(-c3noc(C)n3)c2)no1	14%	-44*	3%[38.3 µM]	2%	3%	-7%
CCc1c(C)sc(NC(=O)c2ccoc2C)c1C(N)=O	-9%	4	2%	2%	1%	11µM*
COc1ccccc1-c1n[nH]c(=S)n1N	-2%	1	-1%	-2%	1%	14µM*
COc1ccc(C2SCC(=O)N2c2nc3ccccc3s2)cc1 (configuration not stated)	22%	0	1%	-6%	35%	2%
CN(c1ccc(F)cc1)S(=O)(=O)c1ccc(Cl)c(C(=O)NCC(c2ccco2)N2CCCCC2)c1 (configuration not stated)	11%	-3	2%	-1%	-2%	0.79µM*
SMILES	p53 reactivation	CCT modulator	PINK1 modulator	Mm-Cpn inhibitor	ASM inhibitor	12-LOX inh
N#Cc1c(-c2ccco2)nc(SCC(=O)Nc2cccc(Cl)c2)[nH]c1=O	10%	6	nt	-12%	1%	22µM*
CC(C)(C)c1ccc(C(=O)NC(=O)COC(=O)CCS(=O)(=O)c2ccccc2)cc1	5%	-68*	0%	-2%	2%	9%
CC#Cc1cc2c(cc1O)CCC1C2CCC2(C)C(O)CCC12 (configuration not stated)	nt	2	8%	nt	-2%	45µM*
O=C(Nc1ccc(N2CCOCC2)c(S(=O)(=O)Nc2ccc(Cl)cc2)c1)c1ccc(=O)[nH]n1	-9%	2	3%	0%	-24%	?
CCn1cc(/C=C/c2cc[n+](C)cc2)c2ccccc21	-6%	1	28µM*	-2%	?	?
O=C(O)CCc1ccc(-c2ccccc2)n1NC(=O)c1ccc(Cl)cc1	nt	nt	nt	nt	nt	2%
COc1cccc(CN2Cc3cc(NS(=O)(=O)c4ccccc4)ccc3OCC2=O)c1OC	nt	nt	nt	nt	nt	10µM*
Cc1ccccc1NC(=O)CSc1nc(=O)n(CCN(C)C)c2c1CCC2	nt	nt	nt	nt	nt	-3%
CCc1sc2nc(SCC(=O)Nc3cc(C)on3)n(-c3cccc(OC)c3)c(=O)c2c1C	8%	-36*	1%	-3%	4%	131%
CO/N=C(\C(=O)O)c1cn2ccsc2n1	nt	nt	nt	nt	nt	2.2µM*
COc1cccc2oc(C(=O)c3cc(C)sc3C)cc12	nt	nt	nt	nt	nt	-1%
CCOC(=O)C1CCN(Cc2cc(Cl)c3ccccc3c2O)CC1	-4%	1	0%	-7%	5%	nt
CCOc1cc(/C=C/C(=O)c2ccc(C)cc2)cc(Cl)c1O	nt	nt	nt	nt	nt	22µM*
COCCN1CCCN(C(=O)c2cc(C)ccc2C)c2ccccc21	nt	nt	nt	nt	nt	32%
COc1cc2sc(-c3ccccc3OC)c(-c3ccc(OCCN4CCOCC4)cc3)c2cc1OC	-8%	2	0%	45µM*	?	nt
O=C(Nc1cc(Cl)ccc1-n1cncn1)c1ccc([N+](=O)[O-])s1	-28%	1	5µM*	-3%	nt	nt
N#Cc1c(-c2ccccc2)nc(SCc2cccc(Cl)c2)[nH]c1=O	-9%	-1	3%	-10%	4%	40µM*
CC(SC(=S)N1CCOCC1)C(=O)O (configuration not stated)	5%	-2	2%	-5%	0%	1%
O=C(c1ccco1)N(CCC(c1ccccc1)c1ccco1)Cc1ccco1 (configuration not stated)	5%	-6	1%	-1%	-23%	18µM*
Nc1ccccc1C1CC1	nt	nt	nt	nt	nt	7.1µM*
NC(=O)c1c(NC(=S)Nc2ccccc2)sc2c1CCCC2	13%	0	-1%	-9%	2%	35µM*
CCOC(=O)c1nnn(CC(=O)Nc2ccc(C)cc2Cl)c1C(=O)OCC	nt	nt	nt	nt	nt	-1%
